Laboratory results as given in paper PMC7862700, “An all-to-all approach to the identification of sequence-specific readers for epigenetic DNA modifications on cytosine”.

How the values were obtained:
Experiment in all cases: DAPPL (digital affinity profiling via proximity ligation, sequencing); 10 mM Tris-HCl pH 7.5, 50 mM NaCl, 1 mM DTT, 4% glycerol, room temperature, 30 min; GST-TFs on glutathione beads, 16-mer random dsDNA library, 0.1% formaldehyde crosslink after washing; high values mean tight binding
FEV = molecular target: T1, FEV (Homo sapiens, UniProt Q99581 1-238); conditions: protein: recombinant; tags: N-terminal GST; dsDNA, one strand shown
T1 sequence: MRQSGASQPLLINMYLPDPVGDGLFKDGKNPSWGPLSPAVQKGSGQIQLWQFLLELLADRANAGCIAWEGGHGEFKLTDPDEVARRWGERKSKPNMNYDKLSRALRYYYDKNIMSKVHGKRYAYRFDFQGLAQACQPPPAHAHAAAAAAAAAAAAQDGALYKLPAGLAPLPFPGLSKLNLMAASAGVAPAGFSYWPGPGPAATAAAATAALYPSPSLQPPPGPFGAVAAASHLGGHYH
How it was run: (§1)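 Binding signal is given per hexamer as its read frequency for a factor divided by its frequency in the tag-only sample. GST-fused human transcription factors were expressed in yeast, captured on glutathione beads, barcoded with DNA and pooled with that sample, then incubated with 200 nmole of a 16-mer random double-stranded DNA library in Tris/NaCl/DTT/glycerol buffer for 30 min at room temperature. The pools were then washed, crosslinked, proximity-ligated, amplified by PCR and sequenced on an Illumina NextSeq500.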

ETV5 = ETV5 (Homo sapiens, UniProt P41161 1-510); conditions: protein: recombinant; tags: N-terminal GST; dsDNA, one strand shown
Chain of ETV5 (P41161 whole entry): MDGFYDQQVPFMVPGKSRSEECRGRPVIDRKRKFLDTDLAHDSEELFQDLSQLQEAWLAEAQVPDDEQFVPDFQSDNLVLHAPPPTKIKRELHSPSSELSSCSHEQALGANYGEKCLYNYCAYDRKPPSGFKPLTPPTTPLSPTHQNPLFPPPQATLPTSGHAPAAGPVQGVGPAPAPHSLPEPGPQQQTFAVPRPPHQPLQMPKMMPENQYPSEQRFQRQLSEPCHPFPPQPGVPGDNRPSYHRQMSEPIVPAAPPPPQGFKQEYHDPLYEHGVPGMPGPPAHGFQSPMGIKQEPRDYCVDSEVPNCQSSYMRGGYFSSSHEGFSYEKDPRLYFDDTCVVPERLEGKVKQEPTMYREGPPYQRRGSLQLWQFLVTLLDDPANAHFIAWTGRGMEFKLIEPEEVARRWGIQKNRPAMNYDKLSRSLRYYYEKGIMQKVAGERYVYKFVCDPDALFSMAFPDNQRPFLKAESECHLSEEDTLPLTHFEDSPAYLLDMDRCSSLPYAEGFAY
How it was run: as §1

HSF1 = HSF1 (Homo sapiens, UniProt Q00613 1-529); conditions: protein: recombinant; tags: N-terminal GST; chain copies: 3; dsDNA, one strand shown
Chain of HSF1 (Q00613 whole entry): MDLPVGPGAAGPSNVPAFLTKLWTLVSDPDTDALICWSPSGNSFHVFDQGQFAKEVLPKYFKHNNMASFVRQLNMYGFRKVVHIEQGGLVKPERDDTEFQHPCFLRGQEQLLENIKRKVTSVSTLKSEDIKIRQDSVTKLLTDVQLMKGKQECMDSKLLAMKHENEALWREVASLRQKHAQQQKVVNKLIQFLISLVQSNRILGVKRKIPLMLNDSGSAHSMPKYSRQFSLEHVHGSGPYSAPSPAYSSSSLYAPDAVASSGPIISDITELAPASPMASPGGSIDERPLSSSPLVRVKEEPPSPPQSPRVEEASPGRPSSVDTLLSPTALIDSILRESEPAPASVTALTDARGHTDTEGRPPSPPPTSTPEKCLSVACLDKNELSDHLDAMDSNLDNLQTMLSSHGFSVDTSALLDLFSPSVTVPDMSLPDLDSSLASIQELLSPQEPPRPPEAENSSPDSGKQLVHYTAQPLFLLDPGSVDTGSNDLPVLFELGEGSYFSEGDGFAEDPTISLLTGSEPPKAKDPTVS
How it was run: as §1

SPIC = molecular target: T2, SPIC (Homo sapiens, UniProt Q8N5J4 1-248); conditions: protein: recombinant; tags: N-terminal GST; dsDNA, one strand shown
T2 sequence: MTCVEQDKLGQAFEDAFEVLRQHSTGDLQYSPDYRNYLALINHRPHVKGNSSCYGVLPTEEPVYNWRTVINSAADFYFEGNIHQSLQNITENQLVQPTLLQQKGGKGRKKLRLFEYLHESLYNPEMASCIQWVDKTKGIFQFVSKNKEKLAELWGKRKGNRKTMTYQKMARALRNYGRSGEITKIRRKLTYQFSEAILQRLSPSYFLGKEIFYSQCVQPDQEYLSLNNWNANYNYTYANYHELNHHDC
How it was run: as §1

ELF4 = ELF4 (Homo sapiens, UniProt Q99607 1-663); conditions: protein: recombinant; tags: N-terminal GST; dsDNA, one strand shown
Chain of ELF4 (Q99607 whole entry): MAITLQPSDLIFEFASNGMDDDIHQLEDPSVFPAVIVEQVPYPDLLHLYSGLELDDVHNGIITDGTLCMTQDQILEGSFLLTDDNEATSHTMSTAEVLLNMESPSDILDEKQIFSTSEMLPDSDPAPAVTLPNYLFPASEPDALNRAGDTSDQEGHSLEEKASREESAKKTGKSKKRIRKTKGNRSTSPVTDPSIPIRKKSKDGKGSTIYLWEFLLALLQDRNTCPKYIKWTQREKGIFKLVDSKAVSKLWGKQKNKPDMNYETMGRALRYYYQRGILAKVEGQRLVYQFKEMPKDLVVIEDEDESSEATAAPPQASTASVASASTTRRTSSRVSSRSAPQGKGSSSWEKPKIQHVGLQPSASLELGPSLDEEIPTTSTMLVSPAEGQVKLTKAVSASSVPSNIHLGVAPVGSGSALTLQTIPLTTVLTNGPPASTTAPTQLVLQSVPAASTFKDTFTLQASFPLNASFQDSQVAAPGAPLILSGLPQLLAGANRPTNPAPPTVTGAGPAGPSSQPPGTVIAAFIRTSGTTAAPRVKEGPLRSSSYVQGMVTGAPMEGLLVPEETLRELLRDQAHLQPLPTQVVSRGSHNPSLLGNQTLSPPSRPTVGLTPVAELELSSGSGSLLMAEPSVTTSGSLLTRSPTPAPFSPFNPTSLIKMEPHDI
How it was run: as §1

ELK4 = molecular target: T3, ELK4 (Homo sapiens, UniProt P28324-2 1-405); conditions: protein: recombinant; tags: N-terminal GST; dsDNA, one strand shown
T3 sequence: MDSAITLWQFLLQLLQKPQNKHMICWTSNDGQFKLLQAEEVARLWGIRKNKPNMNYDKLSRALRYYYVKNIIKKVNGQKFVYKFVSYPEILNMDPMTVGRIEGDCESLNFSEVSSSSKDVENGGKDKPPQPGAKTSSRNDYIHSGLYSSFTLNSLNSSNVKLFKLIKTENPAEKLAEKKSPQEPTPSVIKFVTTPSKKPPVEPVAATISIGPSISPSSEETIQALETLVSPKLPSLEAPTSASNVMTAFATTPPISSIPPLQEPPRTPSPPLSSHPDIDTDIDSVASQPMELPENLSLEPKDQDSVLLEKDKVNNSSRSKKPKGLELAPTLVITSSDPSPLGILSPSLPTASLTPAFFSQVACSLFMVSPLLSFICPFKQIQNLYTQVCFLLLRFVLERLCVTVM
How it was run: as §1

ETV2 = molecular target: T4, ETV2 (Homo sapiens, UniProt O00321 1-342); conditions: protein: recombinant; tags: N-terminal GST; dsDNA, one strand shown
T4 sequence: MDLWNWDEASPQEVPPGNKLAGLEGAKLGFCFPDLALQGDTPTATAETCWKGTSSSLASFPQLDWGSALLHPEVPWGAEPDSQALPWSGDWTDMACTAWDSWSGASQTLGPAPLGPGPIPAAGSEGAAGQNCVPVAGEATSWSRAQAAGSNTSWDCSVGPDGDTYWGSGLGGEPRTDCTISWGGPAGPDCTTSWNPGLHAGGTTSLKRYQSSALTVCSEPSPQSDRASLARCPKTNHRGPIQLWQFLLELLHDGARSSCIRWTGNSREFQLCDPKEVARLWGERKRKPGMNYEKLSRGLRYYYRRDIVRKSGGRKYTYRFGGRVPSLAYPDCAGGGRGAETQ
How it was run: as §1

ELF3 = molecular target: T5, ELF3 (Homo sapiens, UniProt P78545 1-371); conditions: protein: recombinant; tags: N-terminal GST; dsDNA, one strand shown
T5 sequence: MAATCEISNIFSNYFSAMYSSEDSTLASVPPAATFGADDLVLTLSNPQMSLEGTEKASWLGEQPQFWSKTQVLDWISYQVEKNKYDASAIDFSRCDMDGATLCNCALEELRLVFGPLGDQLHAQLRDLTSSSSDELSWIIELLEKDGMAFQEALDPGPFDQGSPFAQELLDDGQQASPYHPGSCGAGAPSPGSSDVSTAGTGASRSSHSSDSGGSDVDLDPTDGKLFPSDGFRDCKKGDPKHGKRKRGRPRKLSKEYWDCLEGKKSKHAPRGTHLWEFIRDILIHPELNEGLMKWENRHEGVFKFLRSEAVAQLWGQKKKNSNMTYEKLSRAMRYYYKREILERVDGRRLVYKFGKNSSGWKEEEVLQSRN
How it was run: as §1

CRX = CRX (Homo sapiens, UniProt O43186 1-299); conditions: protein: recombinant; tags: N-terminal GST; dsDNA, one strand shown
Chain of CRX (O43186 whole entry): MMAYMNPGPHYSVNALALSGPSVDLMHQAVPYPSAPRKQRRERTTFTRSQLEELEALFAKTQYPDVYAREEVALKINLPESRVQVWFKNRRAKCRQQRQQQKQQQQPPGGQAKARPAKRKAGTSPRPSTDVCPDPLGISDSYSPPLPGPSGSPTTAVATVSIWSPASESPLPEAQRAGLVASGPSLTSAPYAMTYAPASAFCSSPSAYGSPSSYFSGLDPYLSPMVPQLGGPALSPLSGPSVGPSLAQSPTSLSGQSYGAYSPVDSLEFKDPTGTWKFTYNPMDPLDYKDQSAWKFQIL
How it was run: as §1

ETV1 = ETV1 (Homo sapiens, UniProt P50549 1-477); conditions: protein: recombinant; tags: N-terminal GST; dsDNA, one strand shown
Chain of ETV1 (P50549 whole entry): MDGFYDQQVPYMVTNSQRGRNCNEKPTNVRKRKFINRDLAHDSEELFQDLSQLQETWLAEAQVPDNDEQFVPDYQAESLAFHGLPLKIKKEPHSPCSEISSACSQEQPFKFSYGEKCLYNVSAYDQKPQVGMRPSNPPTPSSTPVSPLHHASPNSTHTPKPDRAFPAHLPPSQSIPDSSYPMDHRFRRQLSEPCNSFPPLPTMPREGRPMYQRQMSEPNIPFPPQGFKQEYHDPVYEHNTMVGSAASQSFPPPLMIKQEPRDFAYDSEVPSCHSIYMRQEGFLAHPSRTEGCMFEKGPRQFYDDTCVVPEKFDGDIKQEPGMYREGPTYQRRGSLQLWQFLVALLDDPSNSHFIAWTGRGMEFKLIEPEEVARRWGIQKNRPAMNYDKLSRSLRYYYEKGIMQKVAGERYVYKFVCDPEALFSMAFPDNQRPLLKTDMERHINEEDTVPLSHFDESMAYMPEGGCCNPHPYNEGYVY
How it was run: as §1

ERF = molecular target: T6, ERF (Homo sapiens, UniProt P50548 1-548); conditions: protein: recombinant; tags: N-terminal GST; dsDNA, one strand shown
T6 sequence: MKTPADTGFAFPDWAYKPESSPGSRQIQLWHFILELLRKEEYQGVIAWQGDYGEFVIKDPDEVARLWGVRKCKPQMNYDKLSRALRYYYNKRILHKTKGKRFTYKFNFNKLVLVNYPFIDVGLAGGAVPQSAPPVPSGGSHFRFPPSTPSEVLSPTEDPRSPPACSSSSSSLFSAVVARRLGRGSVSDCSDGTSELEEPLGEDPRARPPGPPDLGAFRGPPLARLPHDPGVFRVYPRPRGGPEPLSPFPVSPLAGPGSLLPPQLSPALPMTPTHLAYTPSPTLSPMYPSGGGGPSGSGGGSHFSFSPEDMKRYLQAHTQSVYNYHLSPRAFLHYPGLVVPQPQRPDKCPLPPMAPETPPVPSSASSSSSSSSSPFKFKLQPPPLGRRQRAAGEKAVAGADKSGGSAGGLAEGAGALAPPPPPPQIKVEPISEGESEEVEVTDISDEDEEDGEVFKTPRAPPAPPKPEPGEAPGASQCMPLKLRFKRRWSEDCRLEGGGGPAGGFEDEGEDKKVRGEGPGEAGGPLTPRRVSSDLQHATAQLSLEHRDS
How it was run: as §1

ETV3L = molecular target: T7, ETV3L (Homo sapiens, UniProt Q6ZN32 1-361); conditions: protein: recombinant; tags: N-terminal GST; dsDNA, one strand shown
T7 sequence: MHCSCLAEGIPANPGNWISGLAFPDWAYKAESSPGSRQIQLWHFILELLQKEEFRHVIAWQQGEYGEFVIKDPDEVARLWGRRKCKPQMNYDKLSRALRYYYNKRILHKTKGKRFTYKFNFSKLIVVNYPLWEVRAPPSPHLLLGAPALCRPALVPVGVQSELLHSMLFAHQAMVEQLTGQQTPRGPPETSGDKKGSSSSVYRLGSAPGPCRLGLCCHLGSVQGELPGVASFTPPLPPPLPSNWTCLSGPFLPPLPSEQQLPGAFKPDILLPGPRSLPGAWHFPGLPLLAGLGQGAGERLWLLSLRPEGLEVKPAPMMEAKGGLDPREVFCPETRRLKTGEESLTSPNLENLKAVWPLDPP
How it was run: as §1

ETS2 = molecular target: T8, ETS2 (Homo sapiens, UniProt P15036 1-469); conditions: protein: recombinant; tags: N-terminal GST; dsDNA, one strand shown
T8 sequence: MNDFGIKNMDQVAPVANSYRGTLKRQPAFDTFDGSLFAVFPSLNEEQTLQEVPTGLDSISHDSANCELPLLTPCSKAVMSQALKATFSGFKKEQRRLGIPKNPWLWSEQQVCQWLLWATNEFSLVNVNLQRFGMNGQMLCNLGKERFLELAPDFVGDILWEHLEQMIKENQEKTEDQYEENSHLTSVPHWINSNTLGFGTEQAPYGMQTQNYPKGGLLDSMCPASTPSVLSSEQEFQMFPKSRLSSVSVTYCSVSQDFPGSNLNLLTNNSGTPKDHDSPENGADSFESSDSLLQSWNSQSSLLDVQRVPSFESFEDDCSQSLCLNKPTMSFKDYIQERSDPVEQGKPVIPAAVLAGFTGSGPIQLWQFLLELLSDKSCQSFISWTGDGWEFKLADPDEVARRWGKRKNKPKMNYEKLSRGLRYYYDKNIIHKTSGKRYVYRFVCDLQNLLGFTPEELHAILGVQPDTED
How it was run: as §1

SPDEF = molecular target: T9, SPDEF (Homo sapiens, UniProt O95238 1-335); conditions: protein: recombinant; tags: N-terminal GST; dsDNA, one strand shown
T9 sequence: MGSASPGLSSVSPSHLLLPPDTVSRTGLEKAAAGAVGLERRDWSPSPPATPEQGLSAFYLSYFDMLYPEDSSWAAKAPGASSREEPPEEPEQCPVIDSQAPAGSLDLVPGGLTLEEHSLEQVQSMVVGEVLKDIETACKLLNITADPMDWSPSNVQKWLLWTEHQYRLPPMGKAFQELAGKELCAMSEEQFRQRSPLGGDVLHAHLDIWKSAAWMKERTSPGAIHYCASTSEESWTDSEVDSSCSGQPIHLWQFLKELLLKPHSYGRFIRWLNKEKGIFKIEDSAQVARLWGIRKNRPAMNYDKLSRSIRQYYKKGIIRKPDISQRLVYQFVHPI
How it was run: as §1

ETV7 = molecular target: T10, ETV7 (Homo sapiens, UniProt Q9Y603 1-341); conditions: protein: recombinant; tags: N-terminal GST; dsDNA, one strand shown
T10 sequence: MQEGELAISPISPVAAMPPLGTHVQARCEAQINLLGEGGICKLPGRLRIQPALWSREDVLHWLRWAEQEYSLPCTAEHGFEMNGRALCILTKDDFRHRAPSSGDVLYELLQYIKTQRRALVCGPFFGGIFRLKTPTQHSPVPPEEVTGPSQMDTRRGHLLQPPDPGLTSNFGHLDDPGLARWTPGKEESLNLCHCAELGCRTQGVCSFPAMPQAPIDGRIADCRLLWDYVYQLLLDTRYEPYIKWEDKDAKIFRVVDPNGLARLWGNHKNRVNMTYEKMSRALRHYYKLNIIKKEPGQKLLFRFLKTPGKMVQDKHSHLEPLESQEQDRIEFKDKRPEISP
How it was run: as §1

ELF5 = molecular target: T11, ELF5 (Homo sapiens, UniProt Q9UKW6-2 1-255); conditions: protein: recombinant; tags: N-terminal GST; dsDNA, one strand shown
T11 sequence: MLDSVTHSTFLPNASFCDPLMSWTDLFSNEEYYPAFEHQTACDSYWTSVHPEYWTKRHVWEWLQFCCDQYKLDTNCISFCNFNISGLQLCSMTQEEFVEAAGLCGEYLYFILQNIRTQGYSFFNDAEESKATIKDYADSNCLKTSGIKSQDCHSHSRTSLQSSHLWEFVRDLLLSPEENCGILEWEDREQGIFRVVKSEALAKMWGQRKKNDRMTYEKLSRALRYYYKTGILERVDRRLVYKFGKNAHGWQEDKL
How it was run: as §1

ETV3 = molecular target: T12, ETV3 (Homo sapiens, UniProt P41162-2 1-143); conditions: protein: recombinant; tags: N-terminal GST; dsDNA, one strand shown
T12 sequence: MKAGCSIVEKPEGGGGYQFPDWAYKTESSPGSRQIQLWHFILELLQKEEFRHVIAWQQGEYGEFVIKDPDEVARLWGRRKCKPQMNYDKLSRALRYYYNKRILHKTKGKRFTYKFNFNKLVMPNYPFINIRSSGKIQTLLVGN
How it was run: as §1

ETV6 = ETV6 (Homo sapiens, UniProt P41212 1-452); conditions: protein: recombinant; tags: N-terminal GST; dsDNA, one strand shown
Chain of ETV6 (P41212 whole entry): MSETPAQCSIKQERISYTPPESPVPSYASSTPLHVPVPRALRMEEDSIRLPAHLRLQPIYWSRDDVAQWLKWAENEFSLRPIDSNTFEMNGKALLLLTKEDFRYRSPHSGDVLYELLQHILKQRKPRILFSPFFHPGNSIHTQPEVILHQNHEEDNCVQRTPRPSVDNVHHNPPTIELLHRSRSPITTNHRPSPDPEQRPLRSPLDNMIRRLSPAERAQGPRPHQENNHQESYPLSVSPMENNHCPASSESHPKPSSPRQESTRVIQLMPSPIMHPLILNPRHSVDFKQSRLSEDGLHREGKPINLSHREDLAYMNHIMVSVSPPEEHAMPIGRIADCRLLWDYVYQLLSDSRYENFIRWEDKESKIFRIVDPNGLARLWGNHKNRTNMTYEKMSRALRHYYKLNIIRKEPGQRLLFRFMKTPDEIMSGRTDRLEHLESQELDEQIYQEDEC
How it was run: as §1

Sequence: TATAGA
- binding signal (FEV): 1.04 fold enrichment (6-mer frequency, TF over GST control)
- binding signal (ETV5): 1.08 fold enrichment (6-mer frequency, TF over GST control)
- binding signal (HSF1): 1.52 fold enrichment (6-mer frequency, TF over GST control)
- binding signal (SPIC): 1.04 fold enrichment (6-mer frequency, TF over GST control)
- binding signal (ELF4): 1.09 fold enrichment (6-mer frequency, TF over GST control)
- binding signal (ELK4): 1 fold enrichment (6-mer frequency, TF over GST control)
- binding signal (ETV2): 1.08 fold enrichment (6-mer frequency, TF over GST control)
- binding signal (ELF3): 1.17 fold enrichment (6-mer frequency, TF over GST control)
- binding signal (CRX): 1.45 fold enrichment (6-mer frequency, TF over GST control)
- binding signal (ETV1): 1.13 fold enrichment (6-mer frequency, TF over GST control)
- binding signal (ERF): 1.06 fold enrichment (6-mer frequency, TF over GST control)
- binding signal (ETV3L): 1.18 fold enrichment (6-mer frequency, TF over GST control)
- binding signal (ETS2): 1.04 fold enrichment (6-mer frequency, TF over GST control)
- binding signal (SPDEF): 1.14 fold enrichment (6-mer frequency, TF over GST control)
- binding signal (ETV7): 1.08 fold enrichment (6-mer frequency, TF over GST control)
- binding signal (ELF5): 1.09 fold enrichment (6-mer frequency, TF over GST control)
- binding signal (ETV3): 1.07 fold enrichment (6-mer frequency, TF over GST control)
- binding signal (ETV6): 1.11 fold enrichment (6-mer frequency, TF over GST control)
